Source: PubChem BioAssay
Compounds with a hit are over-represented: about 4.7% of the library has one in this group of screens.
DRD3 agonist = qHTS of D3 Dopamine Receptor Agonist: qHTS | D(3) dopamine receptor (Homo sapiens), P35462 | D3R DiscoveRx beta-arrestin cells, luminescence, 90 min | max activation, % | 410,000 tested, 0.58% active | AID 652048, 2013; in the data active means max activation above about 30%; further: 0% is about no effect
Target sequence (P35462 whole entry, looked up): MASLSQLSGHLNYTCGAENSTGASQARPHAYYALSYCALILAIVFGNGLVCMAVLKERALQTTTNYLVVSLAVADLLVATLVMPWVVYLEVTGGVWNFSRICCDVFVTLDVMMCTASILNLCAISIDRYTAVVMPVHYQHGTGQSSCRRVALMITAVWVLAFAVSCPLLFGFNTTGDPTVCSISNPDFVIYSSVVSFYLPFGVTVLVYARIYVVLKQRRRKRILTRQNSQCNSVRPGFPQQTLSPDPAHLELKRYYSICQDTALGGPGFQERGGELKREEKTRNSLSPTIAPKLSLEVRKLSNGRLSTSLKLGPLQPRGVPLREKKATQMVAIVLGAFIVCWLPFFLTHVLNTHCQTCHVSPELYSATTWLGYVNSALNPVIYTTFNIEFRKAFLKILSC
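Agonist mode: compounds and dopamine controls were applied to plated cells for 90 min at 37 degrees C after an overnight attachment at 1500 cells/well. Luminescent read-out followed 30 - 60 minutes at room temperature with DiscoveRx detection reagent.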
ATXN viability = Viability Counterscreen for Primary qHTS for Inhibitors of ATXN expression | S2 cells (HEK-293 line with an ATXN2-luciferase reporter) viability, CellTiter-Fluor protease fluorescence, 24 h | Potency, µM (highest dose often 56.7 µM), usual class: cytotoxic | 400,000 tested, 0.49% active; further: potency means the concentration at half of the fitted maximal effect; nearly all actives have a fitted effect of over 40% in size
TGFb inhibitor = qHTS for Inhibitors of TGF-b; HepG2 CAGA-GFP TGF-b/SMAD3 reporter, GFP fluorescence, 18 h; TGF-beta stimulated, 500 pg/mL final; Potency, µM (series often up to 46.1 µM), for inactives: top-dose activity, negative = inhibition, actives largely listed as inhibitors; 410,000 tested, 1.2% active; further: potency means the concentration at half of the fitted maximal effect; on the % scale 0 is the no-effect control and ±100 the full control effect; nearly all actives have a fitted effect of over 65% in size
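Inhibition of TGF-beta-driven CAGA-GFP reporter expression in HEPG2 cells is measured by cellular GFP fluorescence after 18 h stimulation with 500 pg/mL recombinant TGF-beta in 1% FBS medium at 37 degrees C.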
ATXN2 expr inh = Primary qHTS for Inhibitors of ATXN expression; HEK-293 ATXN2-luciferase reporter, luminescence, 24 h; Potency, µM (series often up to 57 µM), for the others: top-dose activity change, negative = inhibition, most hits filed as inhibitors; 360,000 tested, 0.72% active; further: potency means the concentration at half of the fitted maximal effect; on the % scale 0 is the no-effect control and ±100 the full control effect; nearly all actives have a fitted effect of over 55% in size
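qHTS (up to 57 uM final) was run with 24 h compound exposure of reporter cells at 37 °C. Each well was multiplexed: SteadyGlo luminescence measured ATXN2-luciferase expression after a fluorogenic Gly-Phe-AFC viability readout (25 uM final).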
HepG2 viability = qHTS for Inhibitors of TGF-b: Cytotox Counterscreen; HepG2 CAGA-GFP viability, ATP luminescence, 18 h; Potency, µM (titrated, usually from 46.1 µM), for inactives: at the top dose activity change, negative = cytotoxicity, actives largely listed as cytotoxic; 410,000 tested, 0.76% active; AID 588856, 2011; further: potency means the concentration at half of the fitted maximal effect
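CellTiter-Glo luminescence gave cytotoxicity after 18 hours at 37 degrees C. The cells were HepG2 CAGA-GFP in 1% FBS DMEM, stimulated with 500 pg/mL TGF-beta after compound addition. %Activity was normalised to no-cell wells (complete cell-killing) and DMSO (no toxicity), and curves were fitted and classified.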
DRD3 antagonist = qHTS of D3 Dopamine Receptor Antagonist: qHTS; AID 652054, 2013; D(3) dopamine receptor (Homo sapiens), P35462; max response, negative = inhibition, %; D3R cells, DiscoveRx beta-arrestin luminescence, antagonist mode; hits give low values; 360,000 tested, 2.5% active; in the data active means max response below about -50%; inconclusive means no clear call, values can overlap the other calls; further: on the % scale 0 is the no-effect control and ±100 the full control effect
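Cells plated overnight at 1500 cells/well, then exposed to library compounds with dopamine controls for 90 minutes at 37 degrees C. DiscoveRx reagent added for 30–60 minutes at room temperature; luminescence read, quantitative HTS format.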
* hit, by the source's call; i = inactive; ? = inconclusive; · = no result given; + = active, no number; ! = not active in a repeat; [ ] = another dose, or the depositor's remark. Unless noted, the call rests on the fitted dose curve; in most records, active means well fitted curve in the direction sought with a large enough effect; inconclusive means small, poorly fitted or top-dose-only effect, or another doubt; inactive means no such curve, though single readings can be large; an effect the other way counts as inactive or inconclusive.

SMILES	DRD3 agonist	ATXN viability	TGFb inhibitor	ATXN2 expr inh	HepG2 viability	DRD3 antagonist
CC(CN1CCOCC1)OC(=O)/C=C/c1ccccc1 (stereo unspecified)	-10	i	0%	20%	22%	-20
NNC(=O)c1ccc(OCC2CC(c3ccc(Cl)cc3)=NO2)cc1 (stereo unspecified)	4	i	?	-33%	13µM*	-5
Cn1nnc2cc(NC(=O)NCc3ccc4c(c3)OCO4)ccc21	-20	i	-5%	5%	-5%	-90*
O=C(N/N=C\c1cc(Cl)ccc1O)c1ccc(S(=O)(=O)N2CCCCC2)cc1	4	i	-33%	2.5µM*	-35%	1
COc1cccc(CN2CCCC(c3nc(-c4ccncc4)ncc3-c3ccccc3C)C2)c1O (stereo unspecified)	·	i	·	·	·	·
COc1ccc(/C=N/OCC(=O)Nc2cc(C)on2)cc1OC	30*	?	0%	2%	20%	18
Cc1ccc(NS(=O)(=O)c2cccc3cccnc23)c(Br)c1	7	i	20%	3%	-2%	-3
NC(COCc1ccccc1)c1csc(NC(=O)Nc2cccc(C(F)(F)F)c2)n1 (stereo unspecified)	-2	·	14µM*	?	-106%	-5
CCCCCCCCCn1c2c(c(=N)c3c1CCC3)CCC2	-3	?	4.5µM*	2µM*	-72%	-56*
CCOc1ccc(NC(=O)c2sc3nc4c(c(-c5ccc(OC)cc5)c3c2N)C(=O)CC(C)(C)C4)cc1	5	i	35%	2%	-2%	·
CCN1CCN(C(=O)c2ccc3c(c2)N(Cc2ccccc2)C(=O)c2ccccc2S3=O)CC1 (stereo unspecified)	-13	i	10%	-3%	-20%	-56*
CN(C)S(=O)(=O)c1ccc(C(=O)Nc2nnc(SCC(=O)N3CCOCC3)s2)cc1	-4	i	-5%	·	-6%	-26
O=C(O)CCC(=O)Nc1nnc(C(F)(F)F)s1	9	i	9%	1%	7%	0
COc1ccccc1/C=c1/[nH]c(=O)/c(=C\c2ccccc2OC)[nH]c1=O	·	·	?	·	-16%	·
O=C(CN1CCN(c2cccc(C(F)(F)F)c2)CC1)Nc1cccc(C(F)(F)F)c1	-8	i	?	-8%	-18%	?
CN(CCOC(=O)c1cccc(F)c1)Cc1ccccc1	-6	i	-12%	·	-29%	-88*
COc1ccccc1CN1CCC(CNC(=O)c2cnn(-c3ccc(Cl)cc3)c2C2CCN(C(=O)OC(C)(C)C)CC2)CC1	-13	·	10µM*	·	-108%	·
COc1ccc(C(CNC(=O)c2cc3c(s2)CCC(C)C3)N2CCOCC2)cc1 (stereo unspecified)	-28	i	-4%	-19%	-27%	-103*
Cc1ccc(C)c(S(=O)(=O)N2CCN(C(=O)C3CC3C)CC2)c1 (stereo unspecified)	2	i	4%	4%	-10%	2
O=C(NCCS(=O)(=O)c1ccc(C(F)(F)F)cn1)c1ccc(Cl)cc1	·	·	·	2%	·	·
COc1ccc(C2CC(=O)Oc3c(C(CCN4CCCCC4)c4ccc(N(C)C)cc4)c(OC)cc(OC)c32)cc1 (stereo unspecified)	-3	8.9µM*	-12%	-22%	7%	-58*
O=C(Cc1ccccc1)Nc1nnc(-c2ccco2)s1	-4	i	6%	26%	-1%	-19
CCc1nnc(NC(=O)CSc2nccn2Cc2ccc(C)cc2)s1	-20	i	-15%	13%	-4%	·
Nc1nc2c(ncn2COC(CO)CO)c(=O)[nH]1	17	i	-2%	24µM*!	2%	9
O=C(N/N=C(\c1ccccc1)c1cccnc1)C(O)(c1ccccc1)c1ccccc1	0	i	-15%	0%	11µM*	-19
SMILES	DRD3 agonist	ATXN viability	TGFb inhibitor	ATXN2 expr inh	HepG2 viability	DRD3 antagonist
CCOC(=O)C1CCN(Cc2ccc(O)c3ncccc23)CC1	-19	?	?	-37%	7.9µM*	-93*
CCN1CSC(=S)N(Cc2ccc(OC)cc2)C1	3	?	4µM*	·	7.9µM*	?
Cc1ccc(-n2c(-c3ccccc3)c[nH]c2=S)cc1	41*	i	?	-25%	-28%	0
COC(=O)c1cc2sc(Cl)cc2n1Cc1c(C)cc(C)cc1C	-2	i	-16%	3%	2%	·
CCCCN(CC)CCNC(=O)c1ccc2c(Cl)c3c(nc2c1)CCC3	-22	i	12%	-35%	-39%	-24
Cc1cc(N)ccc1N1CCCC1	-7	i	6%	7%	5%	-55*
CCOC(=O)c1ccc(NS(=O)(=O)c2cc(-c3onc(C)c3C)ccc2C)cc1	9	·	-13%	·	-1%	·
COc1ccc(S(=O)(=O)N2CCOCC2)cc1NC(=O)COc1cccnc1[N+](=O)[O-]	-7	·	9%	-10%	-7%	-63*
CCOC(=O)c1c(C)[nH]c(C)c1S(=O)(=O)NCC1CCN(Cc2ccccc2F)CC1	-17	?	-17%	·	-35%	-21
Cc1ccc(-c2nc3ccccc3[nH]2)cc1NC(=S)NC(=O)c1ccccc1Br	-6	?	?	?	-12%	-51*
COc1ccc(-n2nnnc2C(c2ccnc3ccccc23)N2CCN(C/C=C/c3ccccc3)CC2)cc1 (stereo unspecified)	-14	?	?	?	-23%	-54*
CCCCCN(CCCCC)C(=O)[C@H](CCC(=O)O)NC(=O)c1ccc(Cl)c(Cl)c1	·	i	·	·	·	·
COc1ccc(CN2C(=O)C(C)Nc3ncnc(N4CCN(c5ccccn5)CC4)c32)cc1 (stereo unspecified)	-58	?	4%	-12%	8%	-149*
Cc1cccc(CS(=O)(=O)Cc2ccc(C(=O)NCc3cccs3)o2)c1	32*	?	-28%	0%	-6%	6
COc1ccc(C(CCN2CCCC(C)C2)c2c(OC)cc(OC)c3c(C)cc(=O)oc23)cc1 (stereo unspecified)	-67	?	?	-3%	-9%	-89*
CC(C)(C)CNC(=O)C1(C)CCN1C(=O)C1(c2ccccc2)CC1 (stereo unspecified)	-6	i	41%	-11%	-9%	0
COc1ccc(-c2nc(C#N)c(NCCN(C)C)o2)cc1	-8	i	16%	-5%	5%	-61*
O=C(NCC1CCN(Cc2ccccc2Cl)CC1)c1cc2ccc3cccnc3c2[nH]1	-17	·	16µM*	·	16µM*	·
CC1=C/C(=C\c2ccc(N(C)C)cc2)c2ccccc21	·	·	-3%	·	-7%	·
